Molecules are shown by their SMILES. Records with an inconclusive call do not appear. Values without a mark were called inactive. Active and inactive are the calls of the source. The call rests on the fitted dose curve; in most records, active means well fitted activation curve with a large enough effect in the repeat runs; inconclusive means weak or mixed curves; inactive means no such curve, though single readings can be large or run the other way.
On the % scale 0 is the no-effect control and ±100 the full control effect; potency means the concentration at half of the fitted maximal effect.

This experiment can be described thus: qHTS assay to identify small molecule agonists of the estrogen related receptor (ERR) signaling pathway (AID 1224820). To be noted: ERR reporter cell line, luciferase agonist mode; series mostly up to 46.1 µM; activation: at the top concentration. An excerpt: National Center for Advancing Translational Sciences [NCATS]
NIH Chemical Genomics Center [NCGC]
U.S. Environmental Protection Agency [EPA]
National Institutes of Environmental Health Sciences [NIEHS]
National Toxicology Program [NTP]
Estrogen related receptors (ERRs), the first orphan nuclear receptors discovered, play an important role in the control of cellular energy metabolism. ERRs are required for high-energy production in response to the environmental challenges. ERR-alpha was also identified as an adverse marker for breast cancer progression; ERR-alpha-positive tumors have a poor prognosis. To screen and to identify environmental compounds that perturb the ERR signaling pathways could provide valuable information for potential therapeutic or preventive measures in the treatment of metabolic disease. For identifying ERR agonists, ERR cell line (provided by NTP) has been used to screen LOPAC library.
The ERR cells were dispensed at 2,000 cells/5 ul/well in 1536-well white plates using a Multidrop dispenser. After the assay plates were incubated at a 37 C/5% CO2 incubator for 6 hours, 23 nL of compounds dissolved in DMSO, positive and negative controls or DMSO only was transferred to the assay plate by a pin tool. The plates were incubated at 37 C for 18 hours. 4 ul/well of One-Glo reagent was added into the assay plates using a Flying Reagent Dispenser. After 30 min incubation at room temperature, the luminescence intensity in the plates was measured using a ViewLux plate reader.
In general terms: Quantitative high-throughput screening tests each substance at several concentrations.
Regarding `O=Nc1c(-c2c(O)[nH]c3cc(Br)ccc23)[nH]c2ccccc12`, the Potency is 1680 nM (active). Take `NC(N)=NC(N)=Nc1ccccc1`: the “activation” value is 9.88%.

With `COc1ccc2c(c1)CCC1C2CC[C@@]2(C)C1CC[C@@H]2NCCCCCCN1C(=O)CCC1=O` (stereo not given in full), the “activation” value was -22.5%. Take `O=C(O)CCC(=O)N1CCCC1C(=O)O` (stereo not given): the “activation” value was 20.9%. As to `NCCS(=O)O`, the “activation” value is 2.82%. As to `Oc1ccc2ccccc2c1SSc1c(O)ccc2ccccc12`, the “activation” value is -62.2%. Take `COc1ccc(-c2cc(=O)c3c(O)c(OC)c(OC)cc3o2)cc1O`: the “activation” value is -41.7%. Regarding `CCN(c1nc(N)c(C(=O)N=C(N)N)nc1Cl)C(C)C`, the “activation” value is -65.3%.

For the compound `NC(=O)c1cccc(N)c1`, the “activation” value is 12.9%. On to `COc1ccc(/C=C2\COc3ccc(C)cc3C2=O)cc1O`, for which the Potency is 1190 nM (active). Turning to `CC(C)Cn1c(=O)n(C)c(=O)c2[nH]cnc21`, the “activation” value is -3.74%. On to `N[C@H](C(=O)O)[C@H](O)C(=O)O`, for which the “activation” value is -9.61%. In the case of `CC1(C)C(=O)N(CCN2CCC(C(=O)c3ccc(F)cc3)CC2)c2ccccc21`, the “activation” value is -83.7%. Turning to `CCC(NC(C)C)C(O)c1ccc(O)c(O)c1` (stereo not given), the “activation” value is 13.3%.

In the case of `CCN(CC)CC#CCOC(=O)C(O)(c1ccccc1)C1CCCCC1` (stereo not given), the “activation” value is -30.4%. As to `CCN(CC)CCn1c(=O)c(Cc2ccc(OC)cc2)nc2ccccc21`, the “activation” value is 1.1%. With `CN[C@H](CC(C)C)C(=O)N[C@H]1C(=O)N[C@@H](CC(N)=O)C(=O)N[C@H]2C(=O)N[C@H]3C(=O)N[C@H](C(=O)N[C@H](C(=O)O)c4cc(O)cc(O)c4-c4cc3ccc4O)[C@H](O)c3ccc(c(Cl)c3)Oc3cc2cc(c3O[C@@H]2O[C@H](CO)[C@@H](O)[C@H](O)[C@H]2O[C@H]2C[C@](C)(N)[C@H](O)[C@H](C)O2)Oc2ccc(cc2Cl)[C@H]1O`, the “activation” value is 5.86%.

As for `NCC(O)(CS(=O)(=O)O)c1ccc(Cl)cc1` (stereo not given), the “activation” value was 14.8%.

`Cc1cc(Cl)ccc1OCCCC(=O)NO`: the “activation” value was -41.6%.

Consider `CCOC(=O)C1=C(O)C(=O)N(Cc2ccccc2)C1`, for which the “activation” value was 10.8%.

Consider `CC(C)c1ccc2c(c1)c(SC(C)(C)C)c(CC(C)(C)C(=O)O)n2Cc1ccc(Cl)cc1`, for which the “activation” value was -81.7%. Regarding `COc1ccc(C(=O)/C(Cc2cc(OC)c(OC)c(OC)c2)=C(\C(=O)O)c2ccc3c(c2)OCO3)cc1`, the “activation” value is -88.9%. Regarding `NCCCCCCCCCCN`, the “activation” value is -4.63%. Turning to `O=c1cc(-c2ccccc2)[nH]c2nc(Cl)ccc12`, the “activation” value was 5.54%. In the case of `Nc1nc2c(cnn2CCc2ccccc2)c2nc(-c3ccco3)nn12`, the “activation” value was -9.87%.

Take `CCOC(=O)C12CC1/C(=N/O)c1ccccc1O2` (stereo not given): the “activation” value was -6.34%.

For the compound `CCCCCCCC/C=C\CCCCCCCC(=O)NCCc1ccc(O)c(O)c1`, the “activation” value is -40.1%. As to `O=C1NC(=O)C(c2ccccc2[N+](=O)[O-])=C1Nc1ccc(O)c(Cl)c1`, the “activation” value is 4.49%. `CC(=O)/C=C1\C(=O)N(C)c2ccccc21`: the “activation” value is -44.4%. Take `NC(=O)C1=CN(C2OC(COP(=O)(O)OP(=O)(O)OC[C@H]3O[C@@H](n4cnc5c(N)ncnc54)[C@H](OP(=O)(O)O)C3O)C(O)C2O)C=CC1` (stereo not given in full): the “activation” value was 18.7%. With `CO/N=C(\C(=O)N[C@@H]1C(=O)N2C(C(=O)O)=C(CSc3nc(=O)c(O)nn3C)CSC12)c1csc(N)n1` (stereo not given in full), the “activation” value was 11%. Same read-out and setting: the value for `CCCCCCCCCCC/C=C\C(C)(C)/C=C\CCCC(=O)O` was -27.1%.

In the case of `CNc1ncnc2c1ncn2[C@H]1C[C@H](OP(=O)(O)O)[C@@H](COP(=O)(O)O)O1`, the “activation” value is 6.9%.

Consider `CNCCC(Oc1ccccc1C)c1ccccc1` (stereo not given), for which the “activation” value was -16%. In the case of `Nc1nc(OCc2ccccc2)c2[nH]cnc2n1`, the “activation” value is -5.93%.

On to `Cc1nc2c(OCc3ccccc3)cccn2c1CC#N`, for which the “activation” value was 2.82%.

Consider `CSc1nc(N)c2ncn([C@@H]3O[C@H](COP(=O)(O)OP(=O)(O)O)C(O)[C@H]3O)c2n1` (stereo not given in full), for which the “activation” value was -5.27%. Turning to `COC(=O)c1c(C)[nH]c(C)c1C(=O)c1ccccc1Cc1ccccc1`, the “activation” value was -40.9%.

Consider `N[C@@H](CC(=O)O)C(=O)O`, for which the “activation” value was 14.4%. On the same count and under the same terms, in the case of `NCCCS(=O)(=O)O` it was -14.5%.

The values above are taken from PubChem BioAssay (Tox21).
